Test results from PMC7862700, “An all-to-all approach to the identification of sequence-specific readers for epigenetic DNA modifications on cytosine”.

Tests used:
Test in all cases: DAPPL (digital affinity profiling via proximity ligation, sequencing); 10 mM Tris-HCl pH 7.5, 50 mM NaCl, 1 mM DTT, 4% glycerol, room temperature, 30 min; GST-TFs on glutathione beads, 16-mer random dsDNA library, 0.1% formaldehyde crosslink after washing; high values mean tight binding
Conditions in all cases: protein: recombinant; tags: N-terminal GST; dsDNA, one strand shown
[1] = biological target: T1, ERF (Homo sapiens, UniProt P50548 1-548)
T1 sequence: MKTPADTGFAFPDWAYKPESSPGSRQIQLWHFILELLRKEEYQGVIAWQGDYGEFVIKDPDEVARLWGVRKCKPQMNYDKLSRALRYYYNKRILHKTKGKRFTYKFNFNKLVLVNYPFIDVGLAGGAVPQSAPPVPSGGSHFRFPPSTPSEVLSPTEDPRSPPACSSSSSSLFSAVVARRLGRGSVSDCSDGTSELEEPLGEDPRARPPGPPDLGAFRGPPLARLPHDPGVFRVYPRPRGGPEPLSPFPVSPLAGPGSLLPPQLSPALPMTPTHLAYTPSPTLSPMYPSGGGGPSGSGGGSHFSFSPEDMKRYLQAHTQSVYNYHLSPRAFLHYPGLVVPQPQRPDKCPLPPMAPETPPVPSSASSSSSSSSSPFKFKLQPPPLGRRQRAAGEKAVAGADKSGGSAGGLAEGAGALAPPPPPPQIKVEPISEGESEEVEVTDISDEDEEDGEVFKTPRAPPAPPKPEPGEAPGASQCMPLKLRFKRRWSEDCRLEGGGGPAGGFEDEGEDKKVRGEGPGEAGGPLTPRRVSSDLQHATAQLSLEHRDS
In short: (§1)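 After expression in yeast as GST fusions, human transcription factors were bound to glutathione beads, DNA-barcoded and mixed with a tag-only sample. The pools were incubated with 200 nmole of a 16-mer random double-stranded DNA library in Tris/NaCl/DTT/glycerol buffer (30 min, room temperature), washed and crosslinked with 0.1% formaldehyde. Proximity ligation with BsaI/T4 ligase ran for 1 h at 37 °C, before PCR amplification and sequencing on an Illumina NextSeq500. Binding signal is a hexamer's read frequency for a factor divided by its frequency for the tag-only sample.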

[2] = biological target: T2, ETV3L (Homo sapiens, UniProt Q6ZN32 1-361)
T2 sequence: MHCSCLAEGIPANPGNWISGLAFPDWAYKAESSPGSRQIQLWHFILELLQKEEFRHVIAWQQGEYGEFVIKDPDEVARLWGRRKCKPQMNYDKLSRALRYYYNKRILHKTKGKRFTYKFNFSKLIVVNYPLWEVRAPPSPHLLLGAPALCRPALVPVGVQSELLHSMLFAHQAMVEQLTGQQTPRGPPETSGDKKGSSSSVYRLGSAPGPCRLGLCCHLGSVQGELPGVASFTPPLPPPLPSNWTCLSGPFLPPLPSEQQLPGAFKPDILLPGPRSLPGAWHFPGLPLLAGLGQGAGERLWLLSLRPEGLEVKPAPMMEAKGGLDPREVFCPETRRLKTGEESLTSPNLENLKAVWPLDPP
In short: as §1

[3] = biological target: T3, ETS2 (Homo sapiens, UniProt P15036 1-469)
T3 sequence: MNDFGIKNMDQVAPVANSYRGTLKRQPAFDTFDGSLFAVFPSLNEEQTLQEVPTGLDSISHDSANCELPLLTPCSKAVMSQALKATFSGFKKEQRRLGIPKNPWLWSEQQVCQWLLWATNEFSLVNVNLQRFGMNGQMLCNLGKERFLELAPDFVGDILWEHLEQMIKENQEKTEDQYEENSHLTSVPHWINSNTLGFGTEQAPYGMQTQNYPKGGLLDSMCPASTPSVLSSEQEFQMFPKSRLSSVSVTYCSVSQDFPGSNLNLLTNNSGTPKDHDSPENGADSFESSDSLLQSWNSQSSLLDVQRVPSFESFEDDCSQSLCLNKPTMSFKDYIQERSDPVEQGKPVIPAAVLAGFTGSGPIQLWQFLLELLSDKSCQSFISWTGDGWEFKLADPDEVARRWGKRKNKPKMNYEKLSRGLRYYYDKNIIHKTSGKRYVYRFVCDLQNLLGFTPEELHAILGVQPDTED
In short: as §1

[4] = biological target: T4, SPDEF (Homo sapiens, UniProt O95238 1-335)
T4 sequence: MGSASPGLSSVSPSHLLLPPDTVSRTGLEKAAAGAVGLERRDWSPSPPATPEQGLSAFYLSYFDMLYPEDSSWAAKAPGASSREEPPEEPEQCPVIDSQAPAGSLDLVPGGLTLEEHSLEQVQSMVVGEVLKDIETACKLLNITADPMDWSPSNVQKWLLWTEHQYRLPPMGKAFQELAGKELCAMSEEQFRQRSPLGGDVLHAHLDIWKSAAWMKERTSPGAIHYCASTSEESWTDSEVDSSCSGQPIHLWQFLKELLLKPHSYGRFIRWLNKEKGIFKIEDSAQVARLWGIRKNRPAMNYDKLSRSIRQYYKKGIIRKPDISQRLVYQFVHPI
In short: as §1

[5] = biological target: T5, ETV3 (Homo sapiens, UniProt P41162-2 1-143)
T5 sequence: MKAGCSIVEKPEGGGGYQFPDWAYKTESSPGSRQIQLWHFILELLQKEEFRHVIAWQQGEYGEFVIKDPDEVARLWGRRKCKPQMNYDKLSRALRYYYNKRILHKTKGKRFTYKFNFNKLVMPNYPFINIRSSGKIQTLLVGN
In short: as §1

[6] = biological target: ETV6 (Homo sapiens, UniProt P41212 1-452)
In short: as §1

[7] = biological target: T6, ETV7 (Homo sapiens, UniProt Q9Y603 1-341)
T6 sequence: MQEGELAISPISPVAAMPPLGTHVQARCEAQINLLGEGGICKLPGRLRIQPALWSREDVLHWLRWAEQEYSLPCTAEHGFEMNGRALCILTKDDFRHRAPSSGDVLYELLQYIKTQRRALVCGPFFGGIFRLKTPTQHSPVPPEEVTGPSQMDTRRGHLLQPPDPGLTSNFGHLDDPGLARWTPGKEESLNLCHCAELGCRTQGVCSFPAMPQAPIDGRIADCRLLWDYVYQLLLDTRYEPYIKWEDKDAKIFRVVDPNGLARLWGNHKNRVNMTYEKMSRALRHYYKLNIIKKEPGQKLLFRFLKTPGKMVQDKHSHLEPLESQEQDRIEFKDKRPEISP
In short: as §1

[8] = biological target: T7, ELF5 (Homo sapiens, UniProt Q9UKW6-2 1-255)
T7 sequence: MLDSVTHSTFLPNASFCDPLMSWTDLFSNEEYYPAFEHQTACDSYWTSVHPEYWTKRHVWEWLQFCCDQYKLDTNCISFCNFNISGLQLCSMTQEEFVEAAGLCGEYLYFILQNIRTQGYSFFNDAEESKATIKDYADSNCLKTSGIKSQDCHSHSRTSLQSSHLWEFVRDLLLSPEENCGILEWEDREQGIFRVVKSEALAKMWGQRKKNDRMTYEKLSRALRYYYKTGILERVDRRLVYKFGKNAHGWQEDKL
In short: as §1

Chain of ETV6 (P41212 whole entry): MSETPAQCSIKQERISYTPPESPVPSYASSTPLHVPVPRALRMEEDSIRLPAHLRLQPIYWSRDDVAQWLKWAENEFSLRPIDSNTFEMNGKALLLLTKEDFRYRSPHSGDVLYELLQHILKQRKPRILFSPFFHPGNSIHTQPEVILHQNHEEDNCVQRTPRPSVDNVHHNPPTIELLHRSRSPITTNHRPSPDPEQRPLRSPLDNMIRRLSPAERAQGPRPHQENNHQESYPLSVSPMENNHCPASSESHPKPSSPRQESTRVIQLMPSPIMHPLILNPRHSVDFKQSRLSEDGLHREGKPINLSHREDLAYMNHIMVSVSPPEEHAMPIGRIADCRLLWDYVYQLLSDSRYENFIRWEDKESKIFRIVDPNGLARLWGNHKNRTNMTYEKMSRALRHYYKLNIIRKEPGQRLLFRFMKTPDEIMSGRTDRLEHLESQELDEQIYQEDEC

Sequence	binding signal [1]	binding signal [2]	binding signal [3]	binding signal [4]	binding signal [5]	binding signal [6]	binding signal [7]	binding signal [8]
TGTGCA	1.21 fold enrichment (6-mer frequency, TF over GST control)	1.06 fold enrichment (6-mer frequency, TF over GST control)	1.16 fold enrichment (6-mer frequency, TF over GST control)	1.14 fold enrichment (6-mer frequency, TF over GST control)	1.08 fold enrichment (6-mer frequency, TF over GST control)	1 fold enrichment (6-mer frequency, TF over GST control)		
TTTCGC	1.1 fold enrichment (6-mer frequency, TF over GST control)	1.25 fold enrichment (6-mer frequency, TF over GST control)	1.14 fold enrichment (6-mer frequency, TF over GST control)		1.13 fold enrichment (6-mer frequency, TF over GST control)	1.11 fold enrichment (6-mer frequency, TF over GST control)	1.16 fold enrichment (6-mer frequency, TF over GST control)	1.08 fold enrichment (6-mer frequency, TF over GST control)
ACGATC	1.16 fold enrichment (6-mer frequency, TF over GST control)	1.02 fold enrichment (6-mer frequency, TF over GST control)	1.14 fold enrichment (6-mer frequency, TF over GST control)		1.03 fold enrichment (6-mer frequency, TF over GST control)		1 fold enrichment (6-mer frequency, TF over GST control)	1.01 fold enrichment (6-mer frequency, TF over GST control)
TCATGG	1.07 fold enrichment (6-mer frequency, TF over GST control)	1.05 fold enrichment (6-mer frequency, TF over GST control)	1.1 fold enrichment (6-mer frequency, TF over GST control)		1.11 fold enrichment (6-mer frequency, TF over GST control)	1.11 fold enrichment (6-mer frequency, TF over GST control)	1.1 fold enrichment (6-mer frequency, TF over GST control)	1.07 fold enrichment (6-mer frequency, TF over GST control)
CCATTA	1.07 fold enrichment (6-mer frequency, TF over GST control)	1.16 fold enrichment (6-mer frequency, TF over GST control)	1.12 fold enrichment (6-mer frequency, TF over GST control)		1.11 fold enrichment (6-mer frequency, TF over GST control)	1.13 fold enrichment (6-mer frequency, TF over GST control)	1.13 fold enrichment (6-mer frequency, TF over GST control)	1.08 fold enrichment (6-mer frequency, TF over GST control)
TCTAGG	1.03 fold enrichment (6-mer frequency, TF over GST control)	1.08 fold enrichment (6-mer frequency, TF over GST control)	1.02 fold enrichment (6-mer frequency, TF over GST control)		1.12 fold enrichment (6-mer frequency, TF over GST control)	1.02 fold enrichment (6-mer frequency, TF over GST control)	1.16 fold enrichment (6-mer frequency, TF over GST control)	1.07 fold enrichment (6-mer frequency, TF over GST control)
ATCACA	1.04 fold enrichment (6-mer frequency, TF over GST control)	1.05 fold enrichment (6-mer frequency, TF over GST control)	1.09 fold enrichment (6-mer frequency, TF over GST control)	1.05 fold enrichment (6-mer frequency, TF over GST control)	1.09 fold enrichment (6-mer frequency, TF over GST control)	1.13 fold enrichment (6-mer frequency, TF over GST control)		
AACAGC	1.15 fold enrichment (6-mer frequency, TF over GST control)	1.05 fold enrichment (6-mer frequency, TF over GST control)	1.08 fold enrichment (6-mer frequency, TF over GST control)		1.13 fold enrichment (6-mer frequency, TF over GST control)	1.1 fold enrichment (6-mer frequency, TF over GST control)	1.21 fold enrichment (6-mer frequency, TF over GST control)	1.09 fold enrichment (6-mer frequency, TF over GST control)
AAGCAA	1.01 fold enrichment (6-mer frequency, TF over GST control)	1.01 fold enrichment (6-mer frequency, TF over GST control)	1.11 fold enrichment (6-mer frequency, TF over GST control)		1.12 fold enrichment (6-mer frequency, TF over GST control)	1.02 fold enrichment (6-mer frequency, TF over GST control)	1.05 fold enrichment (6-mer frequency, TF over GST control)	1.03 fold enrichment (6-mer frequency, TF over GST control)
AGCCTA	1.12 fold enrichment (6-mer frequency, TF over GST control)	1.09 fold enrichment (6-mer frequency, TF over GST control)	1.04 fold enrichment (6-mer frequency, TF over GST control)		1.1 fold enrichment (6-mer frequency, TF over GST control)		1.13 fold enrichment (6-mer frequency, TF over GST control)	
TAGTAA	1.09 fold enrichment (6-mer frequency, TF over GST control)	1.04 fold enrichment (6-mer frequency, TF over GST control)		1.02 fold enrichment (6-mer frequency, TF over GST control)	1.06 fold enrichment (6-mer frequency, TF over GST control)	1.07 fold enrichment (6-mer frequency, TF over GST control)	1.16 fold enrichment (6-mer frequency, TF over GST control)	1.04 fold enrichment (6-mer frequency, TF over GST control)
